Experimental data from PubChem BioAssay (Tox21).
Where “and” joins values, the source holds several entries; their conditions need not be identical. Identical values can stand only once. Results filed as inconclusive are left out. Entries that show only a call come without a potency. The source holds several records for some structures; these can differ, active in one and inactive in another. Calls of active or inactive are those of the source. Calls come from the whole dose curve; as a rule, active = well fitted curve in the direction sought with a large enough effect in the repeat runs; inconclusive = weak or mixed curves; inactive = no such curve, though single readings can be large; an effect the other way counts as inactive or inconclusive.

Key:
[1] = A CellTox Green Cytotoxicity Assay to monitor cytotoxicity in HEK293 cells - 40 hour (AID 1224871); settings: CellTox Green fluorescence; series mostly up to 35.3 µM; note: nearly all actives have a fitted effect of over 45% in size
Summary of the method: (§1)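 Homogeneous no-lysis format: HEK293 cell suspension mixed with CellTox Green reagent, seeded, incubated 5 h at 37 C/5% CO2, then dosed by pintool with compound in DMSO.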

[2] = qHTS RealTime-Glo MT Cell Viability Assay in HEK293 cells - 16 hour (AID 1224872); settings: RealTime-Glo luminescence; series mostly up to 76.8 µM; note: top concentration of the series differs between compounds; nearly all actives have a fitted effect of over 50% in size
Summary of the method: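 Tox21 10K qHTS, HEK293, 600 cells/well, RealTime-Glo reagent co-dispensed with cells; 5 h preincubation, compound by pintool, 37 C, luminescence at 0–40 h.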

[3] = qHTS RealTime-Glo MT Cell Viability Assay in HepG2 cells - 8 hour (AID 1224873); settings: RealTime-Glo luminescence; series mostly up to 76.8 µM; note: nearly all actives have a fitted effect of over 55% in size
Summary of the method: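 Real-time viability: cells seeded at 600 per well together with NanoLuc and cell-permeant prosubstrate, compounds added after 5 h incubation. Luminescence tracked at 0, 8, 16, 24, 32 and 40 h of exposure.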

[4] = qHTS RealTime-Glo MT Cell Viability Assay in HEK293 cells - 40 hour (AID 1224874); settings: RealTime-Glo luminescence; max response: stronger effect = lower value; note: nearly all actives have a fitted effect of over 50% in size
Summary of the method: (§2)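 Measured as luminescence from the same continuously cultured HEK293 wells at successive time points (0, 8, 16, 24, 32, 40 h) after compound addition. Reagent present from seeding; dosing at 5 h; incubation 37 C.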

[5] = A CellTox Green Cytotoxicity Assay to monitor cytotoxicity in HEK293 cells - 24 hour (AID 1224875); settings: CellTox Green fluorescence; series mostly up to 76.8 µM; note: nearly all actives have a fitted effect of over 45% in size
Summary of the method: as §1

[6] = A CellTox Green Cytotoxicity Assay to monitor cytotoxicity in HepG2 cells - 16 hour (AID 1224876); settings: CellTox Green fluorescence; series mostly up to 76.8 µM; note: nearly all actives have a fitted effect of over 45% in size
Summary of the method: (§3)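 Fluorescent DNA-binding dye, 600 HepG2 cells/well, 5 h preincubation then compound in DMSO; same plates read at 0–40 h, 37 C.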

[7] = qHTS RealTime-Glo MT Cell Viability Assay in HepG2 cells - 32 hour (AID 1224877); settings: RealTime-Glo luminescence; series mostly up to 76.8 µM; note: nearly all actives have a fitted effect of over 55% in size
Summary of the method: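 Cells + NanoLuc/prosubstrate dispensed (600 cells/well) → 5 h at 37 C/5% CO2 → compounds in DMSO transferred → 40 h incubation at 37 C, luminescence read at 0, 8, 16, 24, 32, 40 h.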

[8] = A CellTox Green Cytotoxicity Assay to monitor cytotoxicity in HepG2 cells - 24 hour (AID 1224878); settings: CellTox Green fluorescence; series mostly up to 76.8 µM; note: nearly all actives have a fitted effect of over 45% in size; note: potency is the fitted concentration of half-maximal effect
Summary of the method: as §3

[9] = A CellTox Green Cytotoxicity Assay to monitor cytotoxicity in HepG2 cells - 40 hour (AID 1224879); settings: CellTox Green fluorescence; series mostly up to 76.8 µM; note: nearly all actives have a fitted effect of over 40% in size; note: potency is the fitted concentration of half-maximal effect
Summary of the method: as §3

[10] = qHTS RealTime-Glo MT Cell Viability Assay in HEK293 cells - 0 hour (AID 1224880); settings: RealTime-Glo luminescence; series mostly up to 76.8 µM; note: nearly all actives have a fitted effect of over 45% in size; note: potency is the fitted concentration of half-maximal effect; for activity change, negative = cytotoxicity: top concentration of the series differs between compounds
Summary of the method: as §2

SMILES	Potency [1]	Potency [2]	Potency [3]	max response [4]	Potency [5]	Potency [6]	Potency [7]	Potency [8]	Potency [9]	Potency [10]	activity change, negative = cytotoxicity [2]	viability change, negative = cytotoxic [3]	activity change [5]	cytotoxicity increase [6]	activity change, negative = cytotoxic [7]	cytotoxicity increase [9]	activity change, negative = cytotoxicity [10]
C[C@@H]1CCN(C(=O)[C@H](CCCN=C(N)N)NS(=O)(=O)c2cccc3c2NC[C@H](C)C3)[C@@H](C(=O)O)C1	inactive	inactive	inactive	4.96% (inactive)	inactive	inactive	inactive	inactive	inactive	inactive	–	–	–	–	–	–	–
OC1CCCCC1c1ccccc1 (configuration not stated)	inactive	inactive	inactive	3.62% (inactive)	inactive	inactive	inactive	inactive	inactive	inactive	–	–	–	–	–	–	–
NS(=O)(=O)c1ccccc1Cl	inactive	inactive	inactive	-11.8% (inactive)	inactive	inactive	inactive	inactive	inactive	inactive	–	–	–	–	–	–	–
CC(=O)c1ccccc1O	inactive	inactive	inactive	9.04% (inactive)	inactive	inactive	inactive	inactive	inactive	inactive	–	–	–	–	–	–	–
CCOC(=O)c1c(C)n(C)c2ccc(O)cc12	inactive	inactive	inactive	-25.6% (inactive)	inactive	inactive	inactive	inactive	inactive	inactive	–	–	–	–	–	–	–
CCN1CCC[C@H]1CNC(=O)c1c(O)c(Cl)cc(Cl)c1OC	inactive	inactive	inactive	-0.593% (inactive)	inactive	inactive	inactive	inactive	inactive	inactive	–	–	–	–	–	–	–
O=Cc1cccc([N+](=O)[O-])c1	inactive	inactive	inactive	5.4% (inactive)	inactive	inactive	inactive	inactive	inactive	inactive	–	–	–	–	–	–	–
O=C1CCCCCCCCCCCN1	inactive	inactive	inactive	0.14% (inactive) and 1.61% (inactive)	inactive	inactive	inactive	inactive	inactive	inactive	–	–	–	–	–	–	–
CCCCOCCOCCOCc1cc2c(cc1CCC)OCO2	inactive	inactive	inactive	-15.9% (inactive)	inactive	inactive	inactive	22.1 µM (active) and inactive	22.1 µM (active) and inactive	inactive	–	–	–	–	–	–	–
CCn1ccnc1CC1COc2ccccc2O1 (configuration not stated)	inactive	inactive	inactive	-26.6% (inactive)	inactive	inactive	inactive	inactive	inactive	inactive	–	–	–	–	–	–	–
CCSC(=O)N(CC(C)C)CC(C)C	inactive	inactive	inactive	5.8% (inactive)	inactive	inactive	inactive	inactive	inactive	inactive	–	–	–	–	–	–	–
CCCN(CCC)CCc1cccc2c1CC(=O)N2	inactive	inactive	inactive	5.11% (inactive)	inactive	inactive	inactive	inactive	inactive	inactive	–	–	–	–	–	–	–
CN1CC(=O)NC1=N	inactive	inactive	inactive	9.12% (inactive)	inactive	inactive	inactive	inactive	inactive	inactive	–	–	–	–	–	–	–
CCCCOCCOCCOCCCC	inactive	inactive	inactive	3.79% (inactive)	inactive	inactive	inactive	inactive	inactive	inactive	–	–	–	–	–	–	–
O=C1OC(=O)C2CCCCC12 (configuration not stated)	inactive	inactive	inactive	1.13% (inactive)	inactive	inactive	inactive	inactive	inactive	inactive	–	–	–	–	–	–	–
C=C1CC[C@H]2C[C@@H]1C2(C)C	inactive	inactive	inactive	5.42% (inactive)	inactive	inactive	inactive	inactive	inactive	inactive	–	–	–	–	–	–	–
NC(=O)c1cn(Cc2c(F)cccc2F)nn1	inactive	inactive	inactive	4.6% (inactive)	inactive	inactive	inactive	inactive	inactive	inactive	–	–	–	–	–	–	–
CO[Si](CCCOCC1CO1)(OC)OC (configuration not stated)	inactive	inactive	inactive	0.892% (inactive) and 6.22% (inactive)	inactive	inactive	inactive	inactive	inactive	inactive	–	–	–	–	–	–	–
CC/C=C\CC/C=C/CO	inactive	inactive	inactive	6.89% (inactive)	inactive	inactive	inactive	inactive	inactive	inactive	–	–	–	–	–	–	–

SMILES	Potency [1]	Potency [2]	Potency [3]	max response [4]	Potency [5]	Potency [6]	Potency [7]	Potency [8]	Potency [9]	Potency [10]	activity change, negative = cytotoxicity [2]	viability change, negative = cytotoxic [3]	activity change [5]	cytotoxicity increase [6]	activity change, negative = cytotoxic [7]	cytotoxicity increase [9]	activity change, negative = cytotoxicity [10]
Nc1c2c(nc3ccccc13)CCCC2O (configuration not stated)	inactive	inactive	inactive	24.6% (inactive)	inactive	inactive	inactive	inactive	inactive	inactive	–	–	–	–	–	–	–
CN1CCCC1	inactive	inactive	inactive	1.57% (inactive)	inactive	inactive	inactive	inactive	inactive	inactive	–	–	–	–	–	–	–
NC(=O)c1ccc(N)cc1	inactive	inactive	inactive	-2.31% (inactive)	inactive	inactive	inactive	inactive	inactive	inactive	–	–	–	–	–	–	–
COc1ccc2c(c1)CCCC2=O	inactive	inactive	inactive	0.353% (inactive)	inactive	inactive	inactive	inactive	inactive	inactive	–	–	–	–	–	–	–
CCOC(=O)c1cccc(N)c1	inactive	inactive	inactive	3.26% (inactive)	inactive	inactive	inactive	inactive	inactive	inactive	–	–	–	–	–	–	–
O=c1[nH]c(=O)n([C@H]2C[C@H](O)[C@@H](CO)O2)cc1I	inactive	inactive	inactive	5.93% (inactive)	inactive	inactive	inactive	inactive	inactive	inactive	–	–	–	–	–	–	–
CCCC(=O)O[C@]1(C(=O)CO)CC[C@H]2[C@@H]3CCC4=CC(=O)CC[C@]4(C)[C@H]3[C@@H](O)C[C@@]21C	inactive	inactive	inactive	0.181% (inactive)	inactive	inactive	inactive	inactive	inactive	10.7 µM (active)	–	–	–	–	–	–	–
CCOC(=O)C(=O)OCC	inactive	inactive	inactive	6.27% (inactive)	inactive	inactive	inactive	inactive	inactive	inactive	–	–	–	–	–	–	–
NC(=O)COCCN1CCN(C(c2ccccc2)c2ccc(Cl)cc2)CC1 (configuration not stated)	inactive	inactive	inactive	4.08% (inactive)	inactive	inactive	inactive	inactive	inactive	inactive	–	–	–	–	–	–	–
CC/C=C\CC/C=C/C(OCC)OCC	inactive	inactive	inactive	11.7% (inactive)	inactive	inactive	inactive	–	inactive	inactive	–	–	–	–	–	–	–
C=COCC1CCC(CO)CC1 (configuration not stated)	inactive	inactive	inactive	11.5% (inactive)	inactive	inactive	inactive	–	inactive	inactive	–	–	–	–	–	–	–
O=C(O)CNC(=O)c1ccc([N+](=O)[O-])cc1	inactive	inactive	inactive	-0.136% (inactive)	inactive	inactive	inactive	inactive	inactive	inactive	–	–	–	–	–	–	–
CC(C)(CC(=O)O)C(=O)O	inactive	inactive	inactive	0.211% (inactive)	inactive	inactive	inactive	inactive	–	inactive	–	–	–	–	–	–	–
Nc1ccc(S(=O)(=O)Nc2ccnn2-c2ccccc2)cc1	inactive	–	–	3.19% (inactive)	–	–	–	–	–	–	9.13% [at 15.8 µM] (inactive)	-7.88% [at 15.8 µM] (inactive)	1.21% [at 15.8 µM, stronger effect = higher value] (inactive)	2.84% [at 15.8 µM] (inactive)	1.3% [at 15.8 µM] (inactive)	1.49% [at 15.8 µM] (inactive)	3.82% [at 15.8 µM] (inactive)
CC(C)=CCCC(C)CC(=O)O (configuration not stated)	inactive	inactive	inactive	2.41% (inactive)	inactive	inactive	inactive	inactive	inactive	inactive	–	–	–	–	–	–	–
CCOC(=O)c1ccc(C)cc1	inactive	inactive	inactive	8.25% (inactive)	inactive	inactive	inactive	–	inactive	inactive	–	–	–	–	–	–	–
CC(C)CCCC(C)N (configuration not stated)	inactive	inactive	inactive	5.83% (inactive)	inactive	inactive	inactive	–	inactive	inactive	–	–	–	–	–	–	–
COC(=O)[C@@H](N)Cc1ccc(O)c(O)c1	inactive	inactive	inactive	2.16% (inactive)	inactive	inactive	inactive	–	inactive	inactive	–	–	–	–	–	–	–
CCN(CC)CCOCCOC(=O)C1(c2ccccc2)CCCC1	inactive	inactive	inactive	-9.14% (inactive)	inactive	inactive	inactive	–	inactive	inactive	–	–	–	–	–	–	–
